Data taken from PubChem BioAssay AID1159580 (chemical genetic matrix, 2015).
Screen size: about 5,500 compounds; about 2,000 (36%) were called active. Roughly 18% stayed inconclusive and do not appear here. Cut-off read from the data, not from the text of the source: active = normalized growth mostly below about 0.91 (no sharp cut-off); inconclusive = no clear call, values can overlap the other calls; inactive = mostly above about 0.92. Some of the results follow.

Assay: chemical genetic growth profiling, strain panel (AID 1159580);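 note: tested at 20 µM; growth read once vehicle control cultures reached saturation at 30 °C; 1 = growth at the plate median or of vehicle wells; lower values mean less growth of the strain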
Settings: S. cerevisiae deletion strains, growth OD

Measured: normalized growth

COc1ccc(CCN(C)CCCC(C#N)(c2cc(OC)c(OC)c(OC)c2)C(C)C)cc1OC (stereo not given)
inactive: locus YAL040C, strain CLN3, active compounds read low 1.01 | locus YCL061C, strain MRC1 (second series), active compounds read low 0.995 | locus YDR150W, strain NUM1, active compounds read low 1.01 | locus YDR363W, strain ESC2, active compounds read low 0.97 | locus YER002W, strain NOP16, active compounds read low 1.03 | locus YGR078C, strain PAC10, active compounds read low 1.03 | locus YJR075W, strain HOC1, active compounds read low 1 | locus YMR307W, strain GAS1, active compounds read low 1.02 | locus YNL153C, strain GIM3, active compounds read low 1.02 | locus YNL175C, strain NOP13, active compounds read low 1.01 | locus YNL197C, strain WHI3, active compounds read low 1.01 | locus YNL224C, strain SQS1, active compounds read low 1.01 | locus YOR083W, strain WHI5 (second series), active compounds read low 1 | locus YPL055C, strain LGE1, active compounds read low 1 | locus YPL241C, strain CIN2, active compounds read low 1.01
